From PubChem BioAssay
RN4220 kill – kills Staphylococcus aureus RN4220; inhibition, % (test concentration not listed); S. aureus RN4220 growth, OD600, 16 h; AID 1259311; actives 0.33% (n = 330,000); in the data active means inhibition above about 85%;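 further: plate controls were untreated cells for no effect and reference antibiotic for full effect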
Sa ugtP lethal – compounds lethal to S. aureus RN4220 ugtP deletion mutant; OD600 growth, 16 h; growth inhibition, % (test concentration not listed); actives 0.54% (n = 330,000); AID 1259309; in the data active means growth inhibition above about 68%;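 further: plate controls were untreated wells for no effect and antibiotic for full effect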
Mtb BioA inh – blocks M. tuberculosis BioA enzyme activity. inhibition, % at 9.99 µM. purified M. tuberculosis BioA enzyme, plate reader. actives 0.096% (n = 360,000); in the data active means inhibition above about 40%; inconclusive means no clear call, values can overlap the other calls
Mtb betalactam – beta-lactam sensitization of Mtb H37Rv | M. tuberculosis H37Rv growth with meropenem, percent inhibition | actives 0.27% (n = 330,000) | AID 434955 | inhibition, % at 25 µM; call rule not given here;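 further: growth measured after seven days incubation then overnight dye step; 0% = bacteria only wells and 100% = bacteria with antibiotic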
PfHsp40 rescue – rescue of PfHsp40-mediated yeast toxicity; actives 0.68% (n = 340,000); AID 504582; S. cerevisiae expressing PfHsp40, growth rescue, ATP luminescence; growth rescue, % at 12.5 µM; in the data active means growth rescue above about 28%, passing the limit was not always enough; inconclusive means no clear call, values can overlap the other calls;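 further: yeast W303a lacking pdr1 and pdr3 grown in galactose medium; growth measured after three days at 30 °C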
An asterisk follows results filed as active; ? = inconclusive; . = not tested or not shown. An excerpt weighted towards active compounds, which were near 0.9% of everything screened.

SMILES	RN4220 kill	Sa ugtP lethal	Mtb BioA inh	Mtb betalactam	PfHsp40 rescue
CCCOc1ccc(C2=CC(=O)CC(c3ccc(OC)cc3)C2)cc1 (stereo not given)	3.5	58.8	.	.	.
CCCn1c(=O)c(C(=O)NCc2ccc(OC)c(OC)c2)c(O)c2ccccc21	13.6	8.6	-1.5	-2.6	334.5*
O=C1c2ccccc2C2=Nc3ccccc3SC(c3cccc(F)c3)C12 (stereo not given)	-6.1	-2.3	-0.3	5.5	281.4*
Cc1ccc(C)c(C(=O)O/N=C(\N)c2ccc(Br)cc2)c1	-3.9	-3.2	0.3	-8.7	501.7*
CCOC(=O)CC(=O)CSc1nc(C)cc(C)c1C#N	0.3	16.1	-0.4	4.2	0.3
Cc1cc(F)ccc1S(=O)(=O)N(C(=O)c1ccncc1)c1ccc(OC(=O)c2ccncc2)cc1	4.3	4.7	0.8	-6.0	421.5*
CC[n+]1c(/C=C/c2c[nH]c3ccccc23)ccc2cc(C)ccc21	96.5*	97.3*	.	.	2.6
COc1ccc(-c2noc(-c3ccccc3F)n2)cc1	-1.6	13.4	-1.0	6.9	5.9
COC1=CC2C3=C(C(NC(C)=O)CCc4cc(OC)c(OC)c(OC)c43)C2C1=O (stereo not given)	2.9	-4.0	.	.	.
Oc1cc(Cl)ccc1Oc1ccc(Cl)cc1Cl	100.0*	100.1*	1.7	36.6	263.0*
COC(CC(O)CC(=O)C(C)OCc1ccccc1)OC (stereo not given)	-1.0	5.1	.	.	.
CC(C)CC1NC(=O)C(Cc2ccc(O)cc2)NC(=O)c2cc([N+](=O)[O-])cc(I)c2NCCCC(C(N)=O)NC1=O (stereo not given)	2.3	-1.8	.	.	.
O=C(O)c1ccc(N=Cc2c(O)ccc3ccccc23)cc1	8.0	0.6	-0.9	7.0	-0.9
CN(C)c1ccc(/C=C/C=C/c2sc3ccccc3[n+]2C)cc1	.	.	-0.2	-6.5	126.0*
c1ccc(-c2ccc(SCc3cccnc3)nn2)nc1	1.2	2.7	.	8.0	259.4*
O=C(Nc1ccccc1)ON=C1c2ccccc2-c2ccccc21	-6.2	-1.3	.	-5.1	4.7
CCOC(=O)c1ccc(-c2c(-c3ccc4c(c3)OCO4)noc2-c2ccsc2)cc1F	-9.8	95.8*	1.7	-3.0	-1.0
CN(C)C1(CN=Cc2cc(Cl)cc([N+](=O)[O-])c2O)CCCCC1	6.4	8.0	.	1.4	41.6*
COc1ccc(C(=O)Nc2ccc3c(c2)C(=O)c2ccccc2C3=O)cc1OC	5.3	-1.6	.	3.3	0.6
COc1ccc(-c2c(-c3ccccc3OC)oc3ccccc23)cc1F	-4.8	89.1*	-1.4	11.7	0.7
Cc1ccc(-n2nnnc2C(Cl)c2nnnn2-c2ccc(C)cc2)cc1	97.3*	99.0*	.	.	?
CN1/C(=C\C(=O)c2cccs2)C(C)(C)c2ccccc21	20.0	-1.3	.	59.2	153.5*
CC1=C(C)C(=NOS(=O)(=O)c2ccccc2)C=CC1=O	4.9	8.9	.	.	.
CCCCC(CC)c1nnc(NC(=O)c2cccs2)s1 (stereo not given)	-0.6	-23.5	.	.	264.2*
S=C(NCCCCc1ccccc1)NCc1ccccc1	-5.8	7.3	1.3	-0.7	54.6*
SMILES	RN4220 kill	Sa ugtP lethal	Mtb BioA inh	Mtb betalactam	PfHsp40 rescue
COC(=O)C1=C(c2cccc(OCc3ccccc3)c2)CC2CCC1N2C(=O)NCCCc1ccccc1 (stereo not given)	-7.2	11.4	.	.	.
Cc1ccc(Nc2c(-c3ccc(N4CCOCC4)cc3)nc3cnccn23)cc1	2.9	-0.5	3.1	-5.8	-0.8
CCN1C(=NCCCOC(C)C)NC(c2ccccc2)C(C(=O)OC)C1C (stereo not given)	4.2	-6.4	.	.	.
CC(C)CC(NC(=O)c1nc[nH]c1C(=O)NC1CCN(C(=O)OC(C)(C)C)CC1)C(=O)OC(C)(C)C (stereo not given)	6.4	2.7	.	.	.
NCCCCC1NC(=O)C(CCC(=O)O)NC(=O)c2cc([N+](=O)[O-])cc(I)c2OCCC(C(N)=O)NC1=O (stereo not given)	7.4	2.7	.	.	.
O=C1CCCN1CCCNC(=S)Nc1ccc(F)cc1	5.5	4.9	.	0.1	-1.0
COc1ccccc1-c1oc2ccccc2c1-c1ccccc1OC	-4.7	7.6	-2.0	-0.8	-0.1
CNC(=S)N/N=C(\C)c1ccc(N2CCOCC2)cc1	.	.	0.3	.	203.2*
CC(Oc1ccccc1F)C(=O)NNC(=O)CCS(=O)(=O)c1ccccc1Cl (stereo not given)	2.6	-6.3	0.4	-11.6	-0.9
